# Laboratory results as given in PubChem BioAssay (NCI).
# This is part of a sample that, as a whole, favours compounds with a hit. Of some 83,000 tested, about 20% had one in any assay.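 Activity criterion: percent growth below 10, measured after cells in 96-well plates were exposed to a single compound concentration for 48 hours.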 A number with no mark means an inactive call. Active and inactive are the calls of the source.
# Experiments:
# Assay in all cases: NCI-60 one-dose screen, 48 h (100 = growth as untreated, 0 = no growth, -100 = all killed)
# Conditions in all cases: 10 µM unless noted
# [1] = tested on: T-47D breast
# [2] = tested on: BT-549 breast
# [3] = tested on: MDA-MB-435 melanoma
# [4] = tested on: SW-620 colon
# [5] = tested on: MCF7 breast
# [6] = tested on: HCT-116 colon
# [7] = tested on: HCC-2998 colon
# [8] = tested on: KM12 colon
Compound,growth [1],growth [2],growth [3],growth [4],growth [5],growth [6],growth [7],growth [8]
COC(=O)c1cc(-c2cccs2)c(C#N)c(N)c1C#N,69.1%,107%,104%,102%,67.7%,95.5%,106%,108%
COc1ccccc1OCC(=O)Nc1sc2c(c1C(N)=O)CCC2,62.5%,85.6%,78.9%,64.5%,27.8%,63.1%,58.8%,105%
O=C(/C=C/c1ccccc1)n1c(-c2ccc(Cl)cc2)nc2ccccc21,-4.25% (active),-50.5% (active),-44.3% (active),-55.1% (active),10.3%,-71.5% (active),5.08% (active),-62.9% (active)
O=C(CNC(=O)c1cccc2ccccc12)Nc1ccccc1Oc1ccccc1,12.1%,-0.557% (active),-5.12% (active),22.8%,11.3%,-2.26% (active),21%,9.93% (active)
COc1cccc(-c2nc3sccn3c2-c2ccnc(NCCCNS(=O)(=O)c3ccccc3)n2)c1,0.88% (active),47.2%,40.9%,75.1%,52%,38.6%,93.8%,43.5%
O=C1Nc2cc(Cl)ccc2/C1=C/c1ccc(N2CCOCC2)s1,84%,109%,102%,102%,86.7%,96.6%,114%,105%
Cc1nc2scc(-c3ccccc3)n2c(=O)c1CCO,99.6%,116%,103%,101%,88.9%,101%,112%,103%
CC(C)C[C@H](NC(=O)[C@@H](Cc1ccccc1)n1ccc(Nc2ccccc2)cc1=O)B(O)O,-15.4% (active),-10.5% (active),-51.3% (active),-10.4% (active),21.1%,-37.9% (active),-83.8% (active),-55.1% (active)
COC1=CC(c2ccc[nH]2)=N/C1=C\c1[nH]c(C)c(C(=O)CCCCC(=O)Oc2ccc3c(c2)CCC2C3CC[C@]3(C)[C@@H](O)CC[C@@H]23)c1C (stereo partly specified),5.62% (active),50.3%,51.2%,37.4%,27.2%,20.9%,83.1%,29.4%
C=CC(=O)N[C@H](/C=C/C(=O)OCC)Cc1ccc(-c2cc(Cl)cc(Cl)c2)cc1,57.7%,84.6%,96.1%,91.7%,82.8%,72.1%,94.6%,89.8%
CCCCNC(=O)NS(=O)(=O)c1ccc(N2N=C(c3ccc(C)cc3C)CC2c2ccc(OC)cc2)cc1 (stereo unspecified),75%,49.9%,9.96% (active),75.9%,48.7%,51.6%,58.6%,48%
C=C1C(=O)O[C@H]2[C@H]1CC/C(Cn1cc(-c3ccsc3)nn1)=C\CC[C@@]1(C)O[C@@H]21,-62% (active),-56.3% (active),-16% (active),-71.3% (active),-72.6% (active),-96.4% (active),-46.7% (active),34.3%
Cn1c(=O)c2c(nc3n2CCN(CCc2ccc(OCCN4CCOCC4)cc2)C3)n(C)c1=O,93.6%,109%,105%,105%,95.7%,109%,122%,103%
COc1ccc(C2SCC(=O)N2NC(=O)c2ccc(NC(=O)c3ccccn3)cc2)cc1OC (stereo unspecified),97.8%,102%,104%,104%,104%,100%,104%,95.8%
CC1=CNNc2c3ncnc-3ncn21,101%,106%,111%,102%,111%,102%,102%,103%
O=C1N=C(c2c(-c3[nH]c(=O)c4ccc(Br)cc4c3O)c(O)c3ccccc3c2O)C(=O)c2cc(Br)ccc21,-34.2% (active),-25.4% (active),-63.4% (active),-70.7% (active),-35.2% (active),-21.7% (active),-44.3% (active),-53.2% (active)

Compound,growth [1],growth [2],growth [3],growth [4],growth [5],growth [6],growth [7],growth [8]
O=C(Cc1c(F)cccc1Cl)Nc1ccc(S(=O)(=O)Nc2ncccn2)cc1,102%,90.8%,101%,102%,96.2%,102%,97.3%,111%
O=S(=O)(O)CCl,97.2%,100%,108%,103%,103%,103%,98.9%,105%
COc1ccc(OC)c(C(=O)c2oc3ccc(Br)cc3c2N)c1,37.9%,27.8%,-64.7% (active),16.2%,15.5%,16.8%,36.9%,30.6%
N=C(N)c1ccc(-c2ccc(-c3ccc(Cl)cc3)o2)nc1,-75.4% (active),-88% (active),-84.5% (active),-93.4% (active),-81.4% (active),-84.4% (active),-71.9% (active),-93.4% (active)
O=S=Nc1ccc([N+](=O)[O-])cc1,76.2%,91.8%,95.5%,93.4%,95.7%,94%,93.5%,81.6%
COc1cccc(NC(=O)c2sc3nc4c(cc3c2N)CCCC4)c1,41.5%,66.7%,-40.2% (active),32.1%,13.2%,20.7%,24.4%,23.1%
COc1ccc(NC(=O)CSc2nc3ccccc3c(=O)n2-c2ccccc2C(F)(F)F)c(OC)c1OC,95.1%,99.8%,107%,95.3%,97.8%,98.3%,118%,101%
CCOC(=O)C(Cc1ccccc1)n1c(O)c(C=Nc2ccc(C(=O)OCCN(CC)CC)cc2)sc1=O (stereo unspecified),81.6%,96.3%,90.1%,97.6%,74.5%,104%,108%,83.5%
COC(=O)CCCCCCN=Cc1c(O)c(O)c(C(C)C)c2cc(C)c(-c3c(C)cc4c(C(C)C)c(O)c(O)c(C=NCCCCCCC(=O)OC)c4c3O)c(O)c12,20.6%,38.6%,17.2%,17.9%,7.98% (active),8.17% (active),32.6%,18.2%
Cc1cc(NC(=O)COC(=O)c2sc3cc(F)ccc3c2Cl)no1,102%,117%,108%,108%,106%,103%,112%,108%
CCOC(=O)/C=C\C(=O)NC(N)=O,89.1%,100%,106%,107%,96.3%,86.4%,95.2%,106%
C=CCc1cc(Cl)cc2c(OC(C)=O)c(C(C)=O)c(-c3ccccc3)nc12,90.8%,116%,108%,107%,82.1%,105%,118%,99.5%
CCN(CC)CCSc1c2ccc(Cl)cc2nc2ccc(OC)cc12,-39.9% (active),107%,109%,4.29% (active),33.8%,50.3%,97.3%,99.1%
Cc1cnc(NC(=O)C(Cc2ccccc2)NC(=O)c2ccccc2)s1 (stereo unspecified),87.3%,88.4%,13.2%,80.3%,46.2%,49.7%,73.3%,60.2%
NCCSC(c1ccccc1)(c1ccccc1)c1ccccc1,25.6%,22.1%,-52.9% (active),19.1%,2.6% (active),7.63% (active),-41.7% (active),17.9%
Nc1cc2c(cc1N)-c1cc(N)c(N)cc1C2,110%,79.7%,108%,102%,93.5%,104%,105%,101%
